Laboratory results as given in PubChem BioAssay (Tox21).
Results filed as inconclusive are left out. Where a call stands in place of a potency, no number is given. Activity calls are given as the source filed them. Calls come from the whole dose curve; as a rule, active = well fitted inhibition curve with a large enough effect in the signal ratio in the repeat runs (not every such curve was filed as active); inconclusive = weak or mixed curves, or effect the other way; inactive = no such curve, though single readings can be large or run the other way; the % refers to the signal ratio.

Target: Bile acid receptor (Homo sapiens) (UniProt Q96RI1)
Experiment: qHTS assay to identify small molecule antagonists of the farnesoid-X-receptor (FXR) signaling pathway (AID 743217)
Settings: HEK293T FXR-UAS-bla, beta-lactamase ratio, CDCA-stimulated, 16 h; series mostly up to 62.6 µM
Excerpt: U.S. Tox21 Program National Center for Advancing Translational Sciences [NCATS] NIH Chemical Genomics Center [NCGC] U.S. Environmental Protection Agency [EPA] National Institutes of Environmental Health Sciences [NIEHS] National Toxicology Program [NTP] U.S. Food and Drug Administration [FDA] Tox21 Assay Overview: The farnesoid-X-receptor (FXR), a nuclear hormone receptor, is highly expressed in liver, intestine, kidney and adrenal cortex. Natural ligands of FXR are the bile acids (Cholic acid, Chenodeoxy cholic acid etc). FXR is an important regulator of diverse metabolic pathways, including the bile acid homeostasis, lipid and glucose metabolisms. FXR regulates the expression of target genes by binding either as a monomer or as a heterodimer with the retinoid X receptor (RXR). Numerous studies have reported that FXR exerts protective function during cholestasis, diabetes, liver regeneration, and cancer. To identify compounds that inhibit FXR signaling, GeneBLAzer FXR-UAS-bla HEK 293T cell line (Invitrogen, Carlsbad, CA) containing a beta-lactamase reporter gene under the control of a UAS response element was used to screen the Tox21 10K compound library.
Tox21 Assay Protocol Summary: FXR-bla cells were dispensed at 5000 cells/5uL/well in 1536-well black wall/clear bottom plates using a Multidrop Combi (Thermo Fisher Scientific, Waltham, MA) dispenser. After the assay plates were incubated at 37C and 5% CO2 for 5 h, 23 nL of compounds dissolved in DMSO, positive controls or DMSO only was transferred to the assay plate by a Pintool station (Kalypsys, San Diego, CA), followed by addition of 1 uL Chenodeoxycholic acid (50 uM, final concentration in the wells). The assay plates were incubated at 37C for 16 h. After 1 uL of LiveBLAzerTM B/G FRET substrate was added using a Bioraptr Flying Reagent Dispenser (FRD) workstation (Beckman Coulter, Indianapolis, IN), the plates were incubated at room temperature for 2 h, and fluorescence intensity was measured by an Envision plate reader (PerkinElmer, Shelton, CT).
Potency is the fitted concentration of half-maximal effect.

Bile acid receptor (Homo sapiens), sequence (Q96RI1 whole entry, looked up): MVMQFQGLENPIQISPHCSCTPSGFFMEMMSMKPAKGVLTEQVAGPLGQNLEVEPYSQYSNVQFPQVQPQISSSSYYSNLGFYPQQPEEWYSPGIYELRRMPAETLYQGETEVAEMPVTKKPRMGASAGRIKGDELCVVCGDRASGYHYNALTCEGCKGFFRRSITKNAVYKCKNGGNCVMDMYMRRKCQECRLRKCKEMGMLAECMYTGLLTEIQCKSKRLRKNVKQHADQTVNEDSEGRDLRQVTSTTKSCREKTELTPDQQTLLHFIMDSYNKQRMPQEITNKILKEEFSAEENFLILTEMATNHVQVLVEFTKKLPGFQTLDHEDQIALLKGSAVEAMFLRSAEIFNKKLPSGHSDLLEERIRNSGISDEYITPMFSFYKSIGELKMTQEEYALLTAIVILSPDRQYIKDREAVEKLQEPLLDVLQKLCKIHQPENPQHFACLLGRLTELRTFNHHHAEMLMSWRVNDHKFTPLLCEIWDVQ

**Q.** For `CC(C)N(C(=O)SC/C(Cl)=C/Cl)C(C)C`, which Potency is on record?
**A.** The Potency was “inactive”.

**Q.** `CC(Cc1ccc2c(c1)OCO2)NO` (stereo not given) was tested. Which Potency did it give?
**A.** Its Potency is “inactive”.

**Q.** For `C=Cc1cccc(CCl)c1`, which Potency is on record?
**A.** Its Potency is “inactive”.

**Q.** For `O=c1c2ccccc2c(=O)c2c1cc(Cl)c1[nH]c3c([nH]c12)c(Cl)cc1c(=O)c2ccccc2c(=O)c13`, which Potency is on record?
**A.** Its Potency is “inactive”.

**Q.** How did the Potency turn out when `Clc1cc(Cl)c(-c2cc(Cl)c(Cl)cc2Cl)cc1Cl` was run?
**A.** Its Potency is “inactive”.

**Q.** For `Cc1ccc(C)c2ccccc12`, which Potency is on record?
**A.** Its Potency is “inactive”.

**Q.** With `ClC(Cl)C(Cl)(Cl)Cl` as the compound, how does the Potency read?
**A.** Its Potency is “inactive”.

**Q.** With `CC(C)(C)c1ccc(OP(=O)(Oc2ccccc2)Oc2ccccc2)cc1` as the compound, how does the Potency read?
**A.** Its Potency is 24.7 µM (active).

**Q.** Which Potency does the source give for `CCOC(=O)Cc1ccccc1` here?
**A.** Its Potency is “inactive”.

**Q.** How did the Potency turn out when `CCOP(=S)(OCC)Oc1cc(C)nc(N(CC)CC)n1` was run?
**A.** The Potency was “inactive”.

**Q.** How did the Potency turn out when `Oc1ccc2[nH]cc(CCCCN3CC=C(c4ccccc4)CC3)c2c1` was run?
**A.** The Potency was “inactive”.

**Q.** `CCN(CC)CCN1C(=O)CN=C(c2ccccc2F)c2cc(Cl)ccc21` was tested. Which Potency did it give?
**A.** The Potency was “inactive”.

**Q.** Which Potency does the source give for `CC(Cc1ccc(O)cc1)NCC(O)c1cc(O)cc(O)c1` (stereo not given) here?
**A.** Its Potency is “inactive”.

**Q.** With `O=NN(CCO)CCO` as the compound, how does the Potency read?
**A.** The Potency was “inactive”.

**Q.** For `ClCBr`, which Potency is on record?
**A.** Its Potency is “inactive”.

**Q.** With `CNC(=O)CSP(=O)(OC)OC` as the compound, how does the Potency read?
**A.** The Potency was “inactive”.

**Q.** For `CCOP(=O)(Sc1ccccc1)Sc1ccccc1`, which Potency is on record?
**A.** Its Potency is “inactive”.

**Q.** `Cc1ccn2nc(S(=O)(=O)Nc3c(F)cccc3F)nc2n1` was tested. Which Potency did it give?
**A.** Its Potency is “inactive”.

**Q.** For `O=C(O)CCCCCCNC1c2ccccc2CCc2ccccc21`, which Potency is on record?
**A.** The Potency was “inactive”.

**Q.** Which Potency does the source give for `Brc1cccc(-c2ccccc2)c1` here?
**A.** Its Potency is “inactive”.

**Q.** Which Potency does the source give for `N#Cc1ccc(N(CC(N)=O)CC(F)(F)F)cc1C(F)(F)F` here?
**A.** The Potency was “inactive”.

**Q.** How did the Potency turn out when `CNC(=O)/C=C(\C)OP(=O)(OC)OC` was run?
**A.** Its Potency is “inactive”.

**Q.** `CC(C)C(Br)C(=O)NC(N)=O` (stereo not given) was tested. Which Potency did it give?
**A.** The Potency was “inactive”.

**Q.** With `CC(C)=CC1C(C(=O)OC(C#N)c2cccc(Oc3ccccc3)c2)C1(C)C` (stereo not given) as the compound, how does the Potency read?
**A.** The Potency was “inactive”.

**Q.** Which Potency does the source give for `CNC(=O)O/N=C(\C)C(C)S(C)(=O)=O` (stereo not given) here?
**A.** Its Potency is “inactive”.

**Q.** With `N#CSCc1ccccc1` as the compound, how does the Potency read?
**A.** The Potency was “inactive”.

**Q.** Which Potency does the source give for `O=Cc1ccccc1` here?
**A.** Its Potency is “inactive”.

**Q.** How did the Potency turn out when `N#CCCl` was run?
**A.** The Potency was “inactive”.

**Q.** Which Potency does the source give for `Cc1cnc2c(C(=O)O)c(Cl)ccc2c1` here?
**A.** Its Potency is “inactive”.

**Q.** `O=C(NC(=O)c1c(F)cccc1F)Nc1ccc(Oc2ccc(C(F)(F)F)cc2Cl)cc1F` was tested. Which Potency did it give?
**A.** The Potency was “inactive”.

**Q.** Which Potency does the source give for `C=CCBr` here?
**A.** Its Potency is “inactive”.

**Q.** How did the Potency turn out when `CCOC(=O)CCN(SN(C)C(=O)Oc1cccc2c1OC(C)(C)C2)C(C)C` was run?
**A.** Its Potency is “inactive”.

**Q.** How did the Potency turn out when `CN1C2CCC(C)(C)C1CC(OC(=O)C(O)(c1cccs1)c1cccs1)C2` (stereo not given) was run?
**A.** The Potency was “inactive”.

**Q.** With `COP(=S)(OC)Oc1ccc([N+](=O)[O-])c(C)c1` as the compound, how does the Potency read?
**A.** Its Potency is “inactive”.

**Q.** With `Nc1ccc(Cl)cc1C(=O)c1ccccc1F` as the compound, how does the Potency read?
**A.** Its Potency is “inactive”.

**Q.** With `C[C@@H]1CC2=CC(=O)CC[C@@H]2[C@H]2CC[C@@]3(C)[C@@H](CC[C@]3(C)O)[C@@H]21` as the compound, how does the Potency read?
**A.** Its Potency is “inactive”.

**Q.** Which Potency does the source give for `O=C1C(Cl)=C(Cl)C(=O)C(Cl)=C1Cl` here?
**A.** Its Potency is “inactive”.

**Q.** With `[O]=[Cr][O][Cr]=[O]` as the compound, how does the Potency read?
**A.** The Potency was “inactive”.

**Q.** Which Potency does the source give for `COP(=O)(OC)O/C(=C\Cl)c1cc(Cl)c(Cl)cc1Cl` here?
**A.** Its Potency is “inactive”.

**Q.** Which Potency does the source give for `CCOP(=O)(OCC)Oc1cc(C)nc(C(C)C)n1` here?
**A.** The Potency was “inactive”.
